Hits are enriched below; roughly 22% of the tested compounds scored in any of these assays.
Pf growth 96h = Primary qHTS for delayed death inhibitors of the malarial parasite plastid, 96 hour incubation. Potency, µM (titrated, usually from 28.7 µM), inactives show at the highest dose activity change, negative = inhibition, usual class: inhibitors. 320,000 compounds, 6.9% hits. P. falciparum luciferase reporter growth, 96 h; note: potency is the fitted concentration of half-maximal effect; % is set by controls: 0 for no effect and ±100 for the full control effect
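Plates of compound plus infected erythrocytes (2% hematocrit, 0.05% parasitemia final) incubate 96 hours, 37 C, 5% CO2. Detection reagent added; reduced luminescence from the parasites' luciferase reporter flags inhibition.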
Pf growth 48h = Primary qHTS for delayed death inhibitors of the malarial parasite plastid, 48 hour incubation; P. falciparum luciferase growth in erythrocytes, 48 h; Potency, µM (doses to about 28.7 µM), for inactives: top-dose activity change, negative = inhibition, actives largely listed as inhibitors; 310,000 compounds, 5.9% hits; AID 504832, 2011; note: potency is the fitted concentration of half-maximal effect; % is set by controls: 0 for no effect and ±100 for the full control effect
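Parasite viability was followed by luminescence of a genomically integrated firefly luciferase. Cultures held 0.1% parasitemia at 2% hematocrit (final), incubated under 5% CO2 at 37 C.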
LmPK inhibitor = qHTS Assay for Inhibitors of Leishmania Mexicana Pyruvate Kinase (LmPK); Q27686; Potency, µM (titrated, usually from 57.5 µM), for the others: at the highest dose activity change, negative = inhibition, usual class: inhibitors; 290,000 compounds, 0.37% hits; AID 1721, 2009; purified LmPK, Kinase-Glo ATP luminescence, 1 h; note: potency is the fitted concentration of half-maximal effect; % is set by controls: 0 for no effect and ±100 for the full control effect
Target sequence (Q27686 whole entry, looked up): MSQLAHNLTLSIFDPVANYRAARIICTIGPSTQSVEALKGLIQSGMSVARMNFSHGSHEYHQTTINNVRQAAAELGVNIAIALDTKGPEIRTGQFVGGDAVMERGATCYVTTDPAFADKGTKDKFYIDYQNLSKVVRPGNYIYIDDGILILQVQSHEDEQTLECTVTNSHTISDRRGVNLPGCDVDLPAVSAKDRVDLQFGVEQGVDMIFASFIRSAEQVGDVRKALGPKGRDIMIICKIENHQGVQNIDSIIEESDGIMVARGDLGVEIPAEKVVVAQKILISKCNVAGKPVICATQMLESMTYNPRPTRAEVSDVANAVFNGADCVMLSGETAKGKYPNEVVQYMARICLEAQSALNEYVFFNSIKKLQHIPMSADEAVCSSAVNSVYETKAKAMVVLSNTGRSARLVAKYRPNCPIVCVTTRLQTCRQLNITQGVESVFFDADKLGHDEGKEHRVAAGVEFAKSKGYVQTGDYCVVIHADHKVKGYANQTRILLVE
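Pyruvate kinase activity monitored as ATP production (luciferase luminescence). Conditions: 0.1 nM enzyme, 0.5 mM PEP, 0.1 mM ADP, 1 h, RT; normalized against uninhibited and no-enzyme wells.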
Shiga inhibitor = A qHTS for Small Molecule Inhibitors of Shiga Toxin; Vero cells, Shiga toxin protein synthesis inhibition reporter; inhibition, % at 38.7 µM; 290,000 compounds, 9.2% hits; in the data active = inhibition mostly above about 28%, no sharp cut-off; inactive = mostly below about 43%; note: 0% is about no effect
CHX counter = Cycloheximide Counterscreen for Small Molecule Inhibitors of Shiga Toxin | 300,000 compounds, 12% hits | AID 2314, 2010 | cell reporter, cycloheximide protein synthesis inhibition counterscreen | max response, %; in the data active = max response mostly above about 13%, no sharp cut-off; inactive = mostly below about 14%; note: read at 38.3 µM for the half of the compounds with a filed dose; 0% is about no effect
* hit, by the source's call; ? = inconclusive; nt = no result given; + = active, no number. Unless noted, calls come from the whole dose curve; as a rule, active = well fitted inhibition curve with a large enough effect; inconclusive = small, poorly fitted or top-dose-only effect, or another doubt; inactive = no such curve, though single readings can be large or run the other way.

SMILES	Pf growth 96h	Pf growth 48h	LmPK inhibitor	Shiga inhibitor	CHX counter
Cc1csc(SC(C)c2nc3scc(-c4ccccc4)c3c(=O)[nH]2)n1 (centres undefined)	40%	-13%	6%	-2	-1
COc1ccc(OC)c(C(=O)COC(=O)CNC(=O)c2ccccc2)c1	-1%	22%	0%	-6	4
O=C(COc1ccc(Br)cc1)N(Cc1ccco1)C1CCS(=O)(=O)C1 (centres undefined)	?	-6%	0%	-5	-2
CN(C(=O)COC(=O)CNC(=O)c1sc2ccccc2c1Cl)c1ccccc1	2%	-12%	-1%	2	-5
Cc1nn(Cc2c(F)c(F)c(F)c(F)c2F)c(C)c1NC(=O)c1cccc(COc2ccc(Cl)cc2)c1	261%	133%	2%	136*	83*
CCOc1ccc(NC(=O)CSc2nnc(Cn3cnc4ccccc43)n2C)cc1	2.3µM*	-21%	1%	10	1
O=C(COc1ccc(C(=O)c2ccccc2)cc1)Nc1cccnc1	?	-6%	-5%	-6	11
Cc1ccc(CNC(=O)CC2(CC3=NS(=O)(=O)c4ccccc4N3)CCCC2)cc1	12µM*	?	-2%	18	8.5*
O=C(/C=C/c1ccc2ccccc2n1)c1cc(Cl)ccc1O	?	2.3µM*	4%	66*	39*
O=C(N/N=C/c1cccc([N+](=O)[O-])c1)c1ccc(CN2CCOCC2)cc1	44%	-2%	-1%	13	-3
COc1cc([N+](=O)[O-])ccc1NC(=O)NCC1CCN(Cc2ccc(Cl)cc2)CC1	?	?	6%	19	-8
CCOC(=O)Cc1csc(NC(=O)Cc2ccccc2)n1	5%	19%	3%	-16	2
N#Cc1nc(-c2cccs2)oc1NCCc1ccccc1	-19%	nt	10%	74*	34
Cc1ccc(/C=C2\SC(=S)N(CCCC(=O)N3CCOCC3)C2=O)cc1	-21%	13µM*	-5%	3	7
CN(C(=O)c1cc(COc2ccc(F)c(F)c2)on1)C1CCOC1 (centres undefined)	-19%	19%	1%	33	31*
COc1cc(C(=O)Oc2ccccc2/C=N/NC(=O)c2ccc(Cl)cc2Cl)cc(OC)c1OC	?	6.6µM*	5%	26*	23*
CCN(CC(=O)Nc1ccc(NC(C)=O)cc1)C(=O)Cc1ccc(S(=O)(=O)N2CCOCC2)s1	22%	6%	nt	nt	nt
COc1ccc(OC)c(C(C)NC(=O)Nc2cccc(C(C)=O)c2)c1 (centres undefined)	0%	6%	-3%	-5	1
COc1ccc(NC(=O)C2C3CCC(O3)C2C(=O)O)c(OC)c1 (centres undefined)	?	-3%	-1%	37	29*
CCn1c(C)nc2cc(C(=O)N/N=C(\C)c3ccccc3O)ccc21	-6%	21%	9%	85*	31*
O=C(NC(Cc1ccccc1)C(=O)O)/C(=C/c1ccc(F)cc1)NC(=O)c1ccccc1 (centres undefined)	-9%	1%	-4%	-9	-2
CC(C(=O)Nc1ccc2c(c1)OCO2)n1cnc2c1c(=O)n(C)c(=O)n2C (centres undefined)	1%	5%	nt	nt	nt
Clc1ccccc1COc1ccccc1-c1nnco1	-22%	-3%	1%	-10	-3
O=C(Nc1cccc(Cl)c1)N1CCC(CO)(CCOc2ccccc2)CC1	13µM*	-6%	6%	-4	2
O=C(Nc1cccc(Cl)c1)Nc1ccon1	-30%	70%	-4%	16	17
SMILES	Pf growth 96h	Pf growth 48h	LmPK inhibitor	Shiga inhibitor	CHX counter
CCOC(=O)COc1coc(CN2CCN(c3ccccc3)CC2)cc1=O	?	10%	-20%	21	-2
CC1(c2ccc3c(c2)OCO3)NC(=O)N(CC(=O)Nc2ccccc2[N+](=O)[O-])C1=O (centres undefined)	10%	?	nt	nt	nt
Cc1cc(=O)oc2c3c(cc(OCC(=O)NCCC(=O)O)c12)OC(C)(C)CC3	0%	12%	-5%	1	-2
O=C(Nc1ccc2oc(-c3ccncc3)nc2c1)c1ccco1	18%	?	0%	48	27*
COc1ccc(NC(=O)N2CCCC(C(=O)NCCc3ccccc3)C2)cc1 (centres undefined)	-16%	20%	-3%	65*	34*
CCc1ccc(Nc2ncc3c(n2)CC(c2ccc(OC)cc2)CC3=O)cc1 (centres undefined)	-22%	?	-3%	-16	-4
COc1ccc(CNC(=O)COC(=O)CC2CC3CCC2C3)cc1OC (centres undefined)	-8%	1%	3%	-9	-1
N#C/C(=C/c1ccncc1)c1nc2ccccc2s1	31%	7%	-4%	44*	30*
N#Cc1nc(-c2ccccc2F)oc1NCc1ccccc1	?	nt	8%	26	18*
CCOC(=O)N1CCC(Nc2cc(C)nc3c(-c4ccccc4OC)c(C)nn23)CC1	2%	9.3µM*	7%	-4	-2
CCOC(=O)c1c(NC(=O)COC(=O)c2ccccc2NC)sc(C(=O)N(C)C)c1C	5.2µM*	?	1%	-10	-2
CC1CCc2nc(/C(C#N)=C/c3ccncc3)sc2C1 (centres undefined)	0%	?	1%	96*	38*
Cc1ccccc1OCCC(=O)OCC(=O)N(C)c1c(N)n(Cc2ccccc2)c(=O)[nH]c1=O	11%	?	-4%	9	0
O=C(c1cc(COc2ccc(F)c(F)c2)on1)N1CCN(C/C=C/c2ccccc2)CC1	-8%	?	-4%	45*	37*
Cc1ccc(C(=O)NC(=S)Nc2ccccc2C(F)(F)F)cc1C	?	?	2%	37*	16*
COc1ccc(OC)c(NC(=O)CSc2nnc(CNC(=O)COc3ccc(Cl)cc3)o2)c1	?	?	7%	-14	7
COC(=O)c1cc2oc(C)cc2n1CC(=O)Nc1ccc(OC)c(OC)c1OC	?	1.7µM*	3%	-4	-3
NC(=O)C1CCCN(CC(=O)Nc2cc(S(=O)(=O)N3CCOCC3)ccc2N2CCCC2)C1 (centres undefined)	?	-6%	nt	nt	nt
CCCOc1ccc(C(=O)Nc2ccc(N3CCN(C(=O)c4ccco4)CC3)cc2)cc1	?	?	-13%	-35	1
CCOc1ccccc1NC(=O)C(OC(=O)c1cc(C)oc1C)c1ccccc1 (centres undefined)	?	13µM*	6%	15	-1
COc1ccc(NC(=O)CN(Cc2ccco2)Cc2ccco2)cc1S(=O)(=O)N1CCCCC1	-89%	?	nt	nt	nt
CCC1CCc2sc(C(=O)OCC(=O)N(CCOC)c3c(N)n(Cc4ccccc4)c(=O)[nH]c3=O)cc2C1 (centres undefined)	10µM*	?	nt	nt	nt
Cc1ccc(OCCCCn2ccnc2)c(Cl)c1	10%	?	5%	40*	27*
CNc1nnc(-c2ccc(OC)cc2)s1	2%	65%	-28%	78*	33*
CCCCn1c(=N)n(CC(=O)c2ccc(OC)cc2)c2ccccc21	?	?	-9%	-9	-2
O=C(CCCOc1ccccc1)Nc1ccc(Cl)cn1	74%	20%	3%	64*	30*
Cc1ccc(Cl)cc1N1CCN(C(=O)Cn2ncn3cccc3c2=O)CC1	38%	-7%	4%	-4	-3
O=Cc1ccc(Sc2ncccn2)o1	23%	11%	0%	-5	8
COc1ccc(C(=O)OCC(=O)NC2CCCC2)c(OC)c1	54%	42%	3%	31	17*
